In PubChem BioAssay (NCATS) one finds Potency, activation and activity change, negative = inhibition data, which are given here for 19 compounds.

For experiment [1], the target named is Rap guanine nucleotide exchange factor 3 (Homo sapiens) (UniProt O95398). Description: Confirmatory qHTS for antagonist of cAMP-regulated guanine nucleotide exchange factor 3 (EPAC1) (AID 1645880). Also: nearly all actives have a fitted effect of over 55% in size. Also: potency is read from the fitted curve at half-maximal effect.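 As to activity, negative = inhibition: plate controls were DMSO only for no effect and full effect of the ATA control for full effect.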 The note with it: EPAC1 Rap1B-BODIPY-GDP exchange, fluorescence; activity, negative = inhibition: at 115 µM (top of the series). The method, boiled down: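 Nucleotide exchange uses 100 nM EPAC1, 250 nM RAP1B-BODIPY-GDP and 50 uM GDP, with compounds in a concentration-titration series. After 5 min at room temperature, fluorescence (480 nm ex/540 nm em) is read every 5 min for 30 min. Data are normalized to control ATA and DMSO.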

Experiment [2] has the same target. Put plainly: Confirmatory qHTS for agonist of cAMP-regulated guanine nucleotide exchange factor 3 (EPAC1) (AID 1645881).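 Also: EPAC1 catalysed release of BODIPY-GDP from Rap1B seen as fluorescence loss; 100% = effect of cAMP agonist control; nearly all actives have a fitted effect of over 75% in size.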 Conditions: EPAC1 Rap1B BODIPY-GDP exchange fluorescence; series mostly up to 154 µM.
Experiment [3] addresses Rap guanine nucleotide exchange factor 4 (Homo sapiens) (UniProt Q8WZA2). Description: Confirmatory qHTS for agonist of cAMP-regulated guanine nucleotide exchange factor 4 (EPAC2) (AID 1645884).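 Also: nucleotide exchange releases bodipy-GDP from Rap1 and this lowers its fluorescence; nearly all actives have a fitted effect of over 65% in size.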 Also: potency is read from the fitted curve at half-maximal effect. As to activation: % is scaled to controls: 0 for no effect and ±100 for the full control effect. Conditions: EPAC2 GEF activity, Rap1B-BODIPY-GDP fluorescence; series mostly up to 154 µM.
Experiment [4] concerns the target Rap guanine nucleotide exchange factor 3 (Homo sapiens) (UniProt O95398). Put plainly: Counterscreen qHTS for antagonist of cAMP-regulated guanine nucleotide exchange factor 3 (EPAC1) (AID 1645888).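 Also: fluorescence loss as bound BODIPY-GDP is released from Rap1B; % of control where 0% means no effect.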 The note with it: Rap1B-BODIPY-GDP nucleotide exchange, fluorescence; series mostly up to 154 µM. The method, boiled down: (§1)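 Measured: fluorescence of BODIPY-GDP bound to Rap1B, which falls as exchange proceeds. Conditions include 50 uM competing GDP, 5 and 30 min reads, and a later cAMP challenge for antagonist detection.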

For experiment [5] the target is unchanged. Put plainly: Counterscreen qHTS for agonist of cAMP-regulated guanine nucleotide exchange factor 3 (EPAC1) (AID 1645889). Also: % of control where 0% means no effect; nearly all actives have a fitted effect of over 40% in size. The note with it: EPAC1 Rap1B-BODIPY-GDP exchange, fluorescence; series mostly up to 154 µM. Summed up: as §1

Records with an inconclusive call do not appear. A number with no mark means an inactive call. The source made the active and inactive calls. Calls follow the shape of the dose curve; as a rule, active = well fitted curve in the direction sought with a large enough effect; inconclusive = small, poorly fitted or top-dose-only effect, or another doubt; inactive = no such curve, though single readings can be large; an effect the other way counts as inactive or inconclusive.

Chain of Rap guanine nucleotide exchange factor 4 (Homo sapiens) (Q8WZA2 whole entry, looked up): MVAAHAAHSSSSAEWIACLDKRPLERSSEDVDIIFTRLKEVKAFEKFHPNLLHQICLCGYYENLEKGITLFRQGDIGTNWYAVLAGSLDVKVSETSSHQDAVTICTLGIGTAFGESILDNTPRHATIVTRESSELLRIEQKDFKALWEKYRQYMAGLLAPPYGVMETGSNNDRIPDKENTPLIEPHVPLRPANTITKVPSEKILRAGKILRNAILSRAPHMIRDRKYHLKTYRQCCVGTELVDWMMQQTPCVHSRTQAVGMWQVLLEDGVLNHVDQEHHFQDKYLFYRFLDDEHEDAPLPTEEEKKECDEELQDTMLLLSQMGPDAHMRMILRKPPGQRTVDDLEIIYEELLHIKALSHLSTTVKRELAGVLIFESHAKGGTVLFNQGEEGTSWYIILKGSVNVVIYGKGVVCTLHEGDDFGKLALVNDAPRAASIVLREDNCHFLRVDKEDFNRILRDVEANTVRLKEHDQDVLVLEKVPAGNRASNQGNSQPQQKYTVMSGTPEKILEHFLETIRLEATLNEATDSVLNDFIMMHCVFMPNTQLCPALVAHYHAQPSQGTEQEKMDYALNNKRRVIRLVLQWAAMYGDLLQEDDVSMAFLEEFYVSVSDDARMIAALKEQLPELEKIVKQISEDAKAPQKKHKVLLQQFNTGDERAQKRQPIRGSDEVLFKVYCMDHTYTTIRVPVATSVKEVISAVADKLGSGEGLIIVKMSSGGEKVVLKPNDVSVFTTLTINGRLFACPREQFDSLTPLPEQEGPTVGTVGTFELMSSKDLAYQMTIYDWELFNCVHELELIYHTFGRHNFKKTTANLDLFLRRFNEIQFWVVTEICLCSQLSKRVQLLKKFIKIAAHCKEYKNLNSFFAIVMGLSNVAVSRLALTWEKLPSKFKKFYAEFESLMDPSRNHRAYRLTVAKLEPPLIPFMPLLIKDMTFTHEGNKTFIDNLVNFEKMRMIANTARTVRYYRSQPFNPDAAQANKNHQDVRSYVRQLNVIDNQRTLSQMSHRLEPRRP
Chain of Rap guanine nucleotide exchange factor 3 (Homo sapiens) (O95398 whole entry, looked up): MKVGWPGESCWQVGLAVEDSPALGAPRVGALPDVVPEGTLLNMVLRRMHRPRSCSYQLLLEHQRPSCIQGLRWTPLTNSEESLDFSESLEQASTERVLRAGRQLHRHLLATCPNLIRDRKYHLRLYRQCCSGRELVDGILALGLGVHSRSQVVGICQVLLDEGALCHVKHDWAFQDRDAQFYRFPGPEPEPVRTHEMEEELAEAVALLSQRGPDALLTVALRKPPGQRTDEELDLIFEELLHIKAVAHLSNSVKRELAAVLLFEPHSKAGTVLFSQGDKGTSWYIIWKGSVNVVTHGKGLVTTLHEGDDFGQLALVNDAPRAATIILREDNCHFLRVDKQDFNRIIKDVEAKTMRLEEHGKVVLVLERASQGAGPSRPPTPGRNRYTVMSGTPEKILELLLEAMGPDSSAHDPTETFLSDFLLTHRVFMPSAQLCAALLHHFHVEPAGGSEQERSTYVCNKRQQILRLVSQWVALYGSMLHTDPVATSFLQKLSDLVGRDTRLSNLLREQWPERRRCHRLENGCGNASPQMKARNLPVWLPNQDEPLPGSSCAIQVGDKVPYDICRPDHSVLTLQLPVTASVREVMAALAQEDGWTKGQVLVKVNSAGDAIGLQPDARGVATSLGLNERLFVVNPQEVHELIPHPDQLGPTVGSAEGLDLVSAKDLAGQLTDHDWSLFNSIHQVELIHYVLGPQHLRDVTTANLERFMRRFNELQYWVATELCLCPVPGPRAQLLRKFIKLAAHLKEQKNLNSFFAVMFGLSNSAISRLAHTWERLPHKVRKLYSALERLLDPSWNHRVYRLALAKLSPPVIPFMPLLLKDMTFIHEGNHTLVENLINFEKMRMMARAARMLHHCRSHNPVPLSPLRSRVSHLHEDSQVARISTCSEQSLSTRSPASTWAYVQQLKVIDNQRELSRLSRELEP

Consider `O=S1(=O)[C@H]2CC3O[C@]2(C[C@@H]3c2ccc(F)cc2)CN1Cc1ccc(Cl)cc1`, for which the Potency result in experiment [1], in experiment [2], in experiment [3], in experiment [4] and in experiment [5] was “inactive” throughout.

Turning to `Cc1cc(C(=O)N/N=C/c2ccc(O)c([N+](=O)[O-])c2)c(C)n1-c1ccc(F)cc1`, in experiment [1], the Potency is 42.6 µM (active). Further, the Potency result in experiment [2], in experiment [3], in experiment [4] and in experiment [5] was “inactive” in each case.

Consider `COc1ccc(C(=O)n2c(-c3ccco3)nc3ccccc32)cc1`, for which the Potency result in experiment [1] and in experiment [2] was “inactive” throughout. In addition, the activation in experiment [3] was 7.17% [at 17.1 µM, percent relative to cAMP agonist control]; in experiment [5] it was 10% [at 30.8 µM]. Further, the activity change, negative = inhibition in experiment [4] was -27.8% [at 30.8 µM].

Turning to `CC(C)(C)c1ccc(OCC(=O)Nc2ccc(C(=O)Nc3ccccc3C(=O)O)cc2)cc1`, in experiment [1], the Potency was 75.7 µM (active). For the same compound, the Potency result in experiment [2], in experiment [3], in experiment [4] and in experiment [5] was “inactive” throughout.

On to `CC(C)CSC1=NSC2=NC(=O)/C(=C\c3coc4ccccc4c3=O)C(=N)N12`, for which the Potency result in experiment [1], in experiment [2], in experiment [4] and in experiment [5] was “inactive” each time. For the same compound, the Potency in experiment [3] is 112 µM (active).

Regarding `CCCCOc1ccc(/C=C/C(=O)OCC(=O)NC(=O)NCC(C)C)cc1OCC`, the Potency result in experiment [1], in experiment [2], in experiment [3], in experiment [4] and in experiment [5] was “inactive” in each case.

As to `CN(C)c1ccc(/C=C(\C#N)c2ccccn2)cc1`, the Potency entry in experiment [1], in experiment [2], in experiment [3], in experiment [4] and in experiment [5] was “inactive” throughout.

Turning to `Cc1ccc(NC(=O)COC(=O)c2ccccc2-c2nc3ccccc3s2)c(C)c1`, the Potency entry in experiment [1], in experiment [2], in experiment [3], in experiment [4] and in experiment [5] was “inactive” throughout.

Turning to `C=CCn1c(SC(F)F)nc2scc(-c3ccco3)c2c1=O`, the Potency entry in experiment [1], in experiment [2], in experiment [3], in experiment [4] and in experiment [5] was “inactive” in each case.

Turning to `O=S(=O)(Nc1ccc(C(O)(C(F)(F)F)C(F)(F)F)cc1)c1ccc(Cl)c2nonc12`, in experiment [1], the Potency is 42.6 µM (active). Besides, the Potency entry in experiment [2], in experiment [3], in experiment [4] and in experiment [5] was “inactive” in each case.

For `CCN(CC(=O)Nc1ccccc1C(=O)NC1CC1)Cc1cccs1`, the Potency result in experiment [1], in experiment [2], in experiment [3], in experiment [4] and in experiment [5] was “inactive” each time.

Take `CCOC(=O)c1cc2c(ccn2C)n1Cc1ccccc1Cl`: the Potency result in experiment [1], in experiment [2], in experiment [3], in experiment [4] and in experiment [5] was “inactive” in each case.

`O=C(CN1CCCCCC1)Nc1ccccc1Oc1ccccc1`: the Potency entry in experiment [1], in experiment [2], in experiment [3], in experiment [4] and in experiment [5] was “inactive” throughout.

On to `CC(=O)NC(c1cccc(F)c1)c1nc(-c2cccs2)cs1` (stereo not given), for which the Potency entry in experiment [1], in experiment [2], in experiment [3], in experiment [4] and in experiment [5] was “inactive” each time.

Consider `CC1=C(C(=O)OCc2ccccc2)C(c2ccc(Cl)cc2Cl)NC(=O)N1CCCCCC(=O)O` (stereo not given), for which the Potency in experiment [1] is 75.7 µM (active). Also, the Potency entry in experiment [2], in experiment [3], in experiment [4] and in experiment [5] was “inactive” throughout.

Regarding `CCOc1ccc(C(=O)NCC(=O)Nc2ncccc2C)cc1OCC`, the Potency result in experiment [1], in experiment [2], in experiment [3], in experiment [4] and in experiment [5] was “inactive” each time.

On to `COc1ccc(-c2csc3ncn(-c4ccc(C)cc4)c(=O)c23)cc1OC`, for which the Potency entry in experiment [1], in experiment [2], in experiment [3], in experiment [4] and in experiment [5] was “inactive” throughout.

For `O=S(=O)(c1ccc(Cl)cc1Br)N1CCCCC1`, the Potency result in experiment [1] and in experiment [2] was “inactive” each time. Besides, the activation is 12.1% [at 17.1 µM, percent relative to cAMP agonist control] in experiment [3] and 10.6% [at 30.8 µM] in experiment [5]. Also, in experiment [4], the activity change, negative = inhibition is -6.37% [at 30.8 µM].

Take `O=C1c2cccc3cccc(c23)N1Cc1cccc(F)c1`: the Potency result in experiment [1] and in experiment [2] was “inactive” each time. Further, the activation in experiment [3] was 7.33% [at 17.1 µM, percent relative to cAMP agonist control]; in experiment [5] it was 26.6% [at 30.8 µM]. In experiment [4], the activity change, negative = inhibition is -7.63% [at 30.8 µM].
